The full ranking holds about 33,000 sequences; the median of “E-score (-0.5 to 0.5)” is about -0.016, and the highest 2% start at about 0.3. Only a selection was taken, and the highest values are over-represented in it overall.
Target: T1, Yer184c (UniProt P39961)
T1 sequence: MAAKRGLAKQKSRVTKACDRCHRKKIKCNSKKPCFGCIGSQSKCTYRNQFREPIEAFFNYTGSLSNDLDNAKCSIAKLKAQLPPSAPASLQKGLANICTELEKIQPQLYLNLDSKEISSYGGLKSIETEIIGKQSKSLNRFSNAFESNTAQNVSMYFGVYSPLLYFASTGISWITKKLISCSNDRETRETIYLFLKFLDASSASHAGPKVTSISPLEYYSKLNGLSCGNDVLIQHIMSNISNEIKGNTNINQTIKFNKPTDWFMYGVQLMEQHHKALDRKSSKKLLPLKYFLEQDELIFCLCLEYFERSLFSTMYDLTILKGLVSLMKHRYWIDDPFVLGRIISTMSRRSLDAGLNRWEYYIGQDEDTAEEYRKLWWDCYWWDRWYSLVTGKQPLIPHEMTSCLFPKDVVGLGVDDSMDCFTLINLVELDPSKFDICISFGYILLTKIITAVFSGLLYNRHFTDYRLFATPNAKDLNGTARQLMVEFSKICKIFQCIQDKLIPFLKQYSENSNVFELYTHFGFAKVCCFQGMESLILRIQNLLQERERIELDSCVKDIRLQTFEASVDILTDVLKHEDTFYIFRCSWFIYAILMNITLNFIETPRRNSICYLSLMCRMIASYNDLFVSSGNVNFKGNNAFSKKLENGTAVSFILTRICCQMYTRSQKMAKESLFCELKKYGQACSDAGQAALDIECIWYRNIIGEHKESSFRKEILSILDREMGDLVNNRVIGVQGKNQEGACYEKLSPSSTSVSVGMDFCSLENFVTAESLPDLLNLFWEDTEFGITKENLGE
Assay: PBM E-score (8-mer binding enrichment) (E-score (-0.5 to 0.5)); higher = stronger / more preferred TF binding
Details: protein concentration: 100 nM; construct: GST-full length
How it was run: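 Yeast transcription factors, full-length or as DNA-binding domains, were expressed with a GST tag using PURExpress in vitro transcription/translation. At about 100-200 nM they were applied to universal all-10-mer Agilent arrays, double-stranded by primer extension on fresh or once-stripped slides. Fluorescent anti-GST detected bound protein, and masliner normalised the scans. E-scores for ungapped eight-base words, pooled with reverse complements, came from the Universal PBM Analysis Suite.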

Sequence	PBM E-score
CAGCCGAG	0.275
CTCGGCAC	0.31
TAAGCTAA	0.138
GGCCGGTA	0.248
GATTCGCA	0.131
GTAAGCGA	0.00236
CCTCGGCG	0.355
GAACCGGC	0.18
CCGAGAAA	0.351
ACCAGACT	-0.0238
GGGCCTTA	-0.209
AGGACAAA	0.136
GAAAACCA	-0.0101
AATATTAT	0.293
TCAAGCCA	-0.0394
AAATTCCC	-0.0964
TGTCGGAA	0.163
ATCGGAAT	0.379
GCGGATGA	0.125
CCGAGCCA	0.219
GCCGGCAA	0.424
TGACCGAA	0.228
ATATATCG	0.312
GTCGGCTA	0.153
AGAACAAT	0.174

Sequence	PBM E-score
ACCGGCCT	0.0901
ATATAACC	-0.0755
ACTAAGAT	0.154
GGTCCGAA	0.303
AGATCGGA	0.34
ACAGCGGC	-0.0827
GATAAAAC	0.305
AGCGTTGG	-0.251
AAATATTA	0.206
TATCTAAA	0.0877
CCCGAATA	0.196
ATCCGAGA	0.252
CTCCGGAC	0.328
GCTGCCGA	0.292
TCGCCAAA	-0.0461
TCGAAGAA	-0.0488
CGGGGAGC	-0.0385
AGACTAAG	-0.0179
GTACAATA	0.188
AAGGTCGG	-0.018
ACCCGGCG	0.198
GTATGATA	0.226
AGAAATTA	0.354
ACCGGAGG	0.144
GCTTCGTA	-0.148

Sequence	PBM E-score
CGGAACGA	0.306
CAGCCGCA	-0.134
CTCGGCCA	0.204
ACGCCGAT	0.151
CACCGCGG	0.242
AATTAATA	0.407
GGTAAGCA	-0.146
CCCGAACA	0.0635
ACTGGCAA	-0.0748
ATAGAGAA	0.103
GAGCCGTA	0.307
CAATATTA	0.133
GAGCCGAC	0.0364
CGGTCGCA	-0.0193
AGCTAGCC	-0.0869
CGGACAAC	0.373
AGCGGTGA	-0.0103
ACAACCTA	-0.00165
ATATTTCC	0.177
CGGCATTA	0.416
ATCCGAAG	0.302
AACAGCTG	0.0223
ATTCTCGC	-0.192
CGGACCAA	0.343
AGGAATTA	0.0841

Sequence	PBM E-score
ATCCGAAA	0.321
TGGCTAAA	0.0133
CGGATCAC	0.277
AGTACTGC	-0.177
ATAGAAAA	-0.0185
TCACGGCA	0.096
AACGGTAC	0.187
AATGTTGT	-2e-05
GCCCGGAC	0.192
GGCATGAC	-0.199
GGGCAACC	-0.121
AAGTAGCC	-0.0314
AAAGGAAA	0.203
CCGATTCA	0.0391
AAATTTAT	0.286
AGCTCCGG	0.313
GCGCCAAA	-0.00708
CTCGGCAG	0.31
ATCACGGG	-0.164
ACCCGGGT	0.299
AGCTTTCG	0.105
CCCTCAAG	-0.297
AACTCGGC	0.273
GCGCAAGA	0.188
CCGGGAAA	0.35

Sequence	PBM E-score
CCTAAGTA	0.106
TCGCCGAA	0.316
GCTCCGTA	0.205
GGGAATAC	0.0278
AGGACAAC	0.0373
AAGCGACA	-0.0772
CGGAGTAC	0.0421
ATAGAAAG	-0.0692
ACGGCCGG	0.372
ACTTCCAG	-0.112
GGATATGA	0.0918
AGTGCCTG	-0.132
CCGTTCCG	0.304
CGCCGATC	0.129
GCCAGATA	-0.0238
CGCTATGA	-0.0231
GAAGCAAA	-0.0663
TTAGGCAA	-0.168
ATTTATTA	0.216
AGAGACAC	-0.119
ATTTTCGG	0.377
ACATTAAG	0.132
CGATCGGA	0.142
GTTGGTTA	-0.0114
GAATCTGC	0.12

Sequence	PBM E-score
AAGACCAA	0.052
TATATATA	0.424
CAACGGAA	0.36
GGCGCCGA	0.337
CTCAGTAA	-0.0129
CCGAAATA	0.34
AATAACGA	0.068
CCGGCATA	0.291
AAATAAAT	0.34
AATTATCG	0.305
CGGATCCC	0.171
CCAGCTTC	-0.0253
ACGCTTTA	-0.0723
AATATTAA	0.311
CGGAGCGA	0.332
TCGGGAAA	0.309
AATATATT	0.38
GCCCAGTA	-0.14
CCCTTTGA	-0.266
ATGTTCCC	-0.107
CGGAAACC	0.188
CTCACCCA	-0.0925
CGTTCGGC	0.27
TGCAAAAA	0.00535
ATTTTTCA	0.169

Sequence	PBM E-score
CGGGGATA	0.0634
CGTTCGGA	0.342
ATAGCCGC	0.0602
ATTTATCG	0.103
CAAAACCG	0.116
CTAACGGA	0.284
GTCAATAA	0.158
GGGCATTA	-0.199
ATTTAGAC	0.121
ATGGACAT	0.0596
ATACGGAT	0.196
CTTGGATC	-0.0713
CACCAACA	-0.23
GCTCGGTA	0.129
ATCCGGCG	0.321
CGTATTGC	0.0559
TTCAGAAA	0.0478
TAGCGAGA	0.00559
GCTCGGAC	0.187
CTATATAG	-0.109
AGTTAACC	-0.0162
CCGCCTCA	-0.051
